The source made the active and inactive calls. Unless noted, the rule behind the calls is not given here.
What was measured:
[1] = resazurin metabolic signal in HepG2 cells – cell-based, resazurin fluorescence, 24 h, PK04 Diversity Set, profiling panel (AID 1172); details: HepG2 viability, higher = more signal
[2] = budding yeast growth changes without added modifier – OD600, strain BY4716, 24 h, basal condition, primary screen (AID 1173); details: S. cerevisiae BY4716 growth, OD600, 24 h; higher = more signal, called active from +8 up or from −8 down
[3] = viability profiling in MM1S myeloma cells – cell-based, resazurin fluorescence, basal, 24 h, PK04 Diversity Set, profiling panel (AID 1174); details: higher = more signal, called active from +8 up or from −8 down;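 note: MM1S multiple myeloma cell line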
[4] = target: Dihydroorotate dehydrogenase (quinone), mitochondrial (Plasmodium falciparum (isolate 3D7)) (UniProt Q08210); test: inhibition of P. falciparum DHODH – biochemical, C-terminal His tag, absorbance 600 nm, primary screen (AID 1175); details: PfDHODH enzyme, DCIP absorbance 600 nm; higher = more signal, called active from +8 up or from −8 down;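 note: recombinant parasite enzyme with a five histidine tag at its C terminus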
[5] = inhibition of PAO1 biofilm formation – strain PAO1, LB-PBS medium, absorbance 600 nm, primary screen (AID 1176); details: P. aeruginosa PAO1 growth/biofilm, A600, 12 h; higher = more signal
[6] = growth modulation of vineyard yeast isolate – strain RM11-1a, OD600, basal, 24 h, primary screen (AID 1177);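 note: cultures grown under basal conditions with no added stressor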; details: S. cerevisiae RM11-1a growth, OD600, 24 h; higher = more signal, called active from +8 up or from −8 down
[7] = growth of efflux-deficient E. coli DRC39 – strain DRC39, OD650, 24 h, E. coli filamentation inducers, primary screen (AID 1178);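 note: growth measured as culture turbidity by optical density at 650 nm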; details: E. coli DRC39 acrAB, higher = more signal, called active from +8 up or from −8 down
[8] = growth of efflux-deficient E. coli DRC39 – strain DRC39, OD650, 48 h, E. coli filamentation inducers, primary screen (AID 1179);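 note: screen aims at cell division blockers that make cells filament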; details: E. coli DRC39 delta-acrAB growth, higher = more signal, called active from +8 up or from −8 down
[9] = viability profiling in RPMI8226 myeloma cells – cell-based, resazurin fluorescence, basal, 24 h, PK04 Diversity Set, profiling panel (AID 1180); details: higher = more signal;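 note: RPMI8826 multiple myeloma cell line at 5000 cells per well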
[10] = target: E3 ubiquitin-protein ligase XIAP (Homo sapiens) (UniProt P98170); test: small molecules binding XIAP protein – biophysical, small-molecule microarray, fluorescence 635 nm, primary screen (AID 1181); details: higher = more signal;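 note: score merges 667 nm emission and signal to noise over triplicate slides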
[11] = test system: XIP peptide (Xip251-270) binding; test: XIP fragment 251-270 binding compounds – biochemical, small-molecule microarray, fluorescence 635/667 nm, 0.1 µg/mL protein, primary screen (AID 1182); details: fluorescent protein binding, 635 nm, higher = more signal, called active from +8 up or from −8 down
XIP peptide (Xip251-270) = test: compounds binding XIP fragment 251-270 – biochemical, small-molecule microarray, fluorescence 635/667 nm, 0.5 µg/mL protein, primary screen (AID 1183); details: fluorescence 635 nm, higher = more signal
[12] = blood-stage malaria parasite viability loss – strain 3D7, DAPI fluorescence, 100 nL, primary screen (AID 1184);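 note: parasites grown inside human red blood cells in medium with human serum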; details: P. falciparum 3D7 growth, 3 d, higher = more signal
[13] = target: Homeobox protein Hox-A13 (Mus musculus) (UniProt Q62424); test: disruptors of Hoxa13 oligonucleotide interaction – biochemical, fluorescence polarization, labeled oligonucleotide, primary screen (AID 1185); details: Hoxa13:DNA binding, 15 min, higher = more signal, called active from +8 up or from −8 down
[14] = blockers of DNA damage checkpoint Chk1 activation – imaging, HeLa, hydroxyurea, phospho-Chk1 antibody, percent positive cells, primary screen (AID 1186); details: hydroxyurea-induced phospho-Chk1 immunofluorescence imaging, higher = more signal
[15] = blockers of DNA damage checkpoint Chk1 activation – imaging, HeLa, hydroxyurea, phospho-Chk1 nuclear intensity, primary screen (AID 1187); details: hydroxyurea-induced phospho-Chk1 immunofluorescence imaging, higher = more signal

Sequence of Homeobox protein Hox-A13 (Mus musculus) (Q62424 whole entry, looked up): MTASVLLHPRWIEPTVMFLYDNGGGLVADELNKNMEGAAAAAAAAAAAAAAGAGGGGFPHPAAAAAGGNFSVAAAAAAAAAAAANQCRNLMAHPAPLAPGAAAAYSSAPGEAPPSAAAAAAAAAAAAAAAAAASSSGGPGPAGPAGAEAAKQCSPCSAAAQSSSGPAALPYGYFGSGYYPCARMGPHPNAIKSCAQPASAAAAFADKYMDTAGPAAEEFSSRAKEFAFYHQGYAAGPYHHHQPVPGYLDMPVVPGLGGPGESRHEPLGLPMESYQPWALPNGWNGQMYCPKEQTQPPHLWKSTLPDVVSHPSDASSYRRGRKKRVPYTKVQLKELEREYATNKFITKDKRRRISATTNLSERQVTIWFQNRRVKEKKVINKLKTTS
Sequence of E3 ubiquitin-protein ligase XIAP (Homo sapiens) (P98170 whole entry, looked up, the tested form may be a part): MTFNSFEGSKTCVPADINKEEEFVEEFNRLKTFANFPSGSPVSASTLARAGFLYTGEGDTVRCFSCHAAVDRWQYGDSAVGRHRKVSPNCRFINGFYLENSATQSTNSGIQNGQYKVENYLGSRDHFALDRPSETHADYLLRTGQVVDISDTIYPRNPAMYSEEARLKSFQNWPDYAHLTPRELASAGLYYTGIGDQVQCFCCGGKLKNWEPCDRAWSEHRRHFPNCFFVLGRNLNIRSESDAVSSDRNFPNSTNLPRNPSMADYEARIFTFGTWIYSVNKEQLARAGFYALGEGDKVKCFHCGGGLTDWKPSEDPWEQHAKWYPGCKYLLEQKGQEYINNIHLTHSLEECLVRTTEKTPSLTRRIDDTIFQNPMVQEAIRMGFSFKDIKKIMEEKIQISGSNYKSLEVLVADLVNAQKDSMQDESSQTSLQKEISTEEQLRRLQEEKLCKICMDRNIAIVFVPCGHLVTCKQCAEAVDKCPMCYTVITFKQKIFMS
Sequence of Dihydroorotate dehydrogenase (quinone), mitochondrial (Plasmodium falciparum (isolate 3D7)) (Q08210 whole entry, looked up): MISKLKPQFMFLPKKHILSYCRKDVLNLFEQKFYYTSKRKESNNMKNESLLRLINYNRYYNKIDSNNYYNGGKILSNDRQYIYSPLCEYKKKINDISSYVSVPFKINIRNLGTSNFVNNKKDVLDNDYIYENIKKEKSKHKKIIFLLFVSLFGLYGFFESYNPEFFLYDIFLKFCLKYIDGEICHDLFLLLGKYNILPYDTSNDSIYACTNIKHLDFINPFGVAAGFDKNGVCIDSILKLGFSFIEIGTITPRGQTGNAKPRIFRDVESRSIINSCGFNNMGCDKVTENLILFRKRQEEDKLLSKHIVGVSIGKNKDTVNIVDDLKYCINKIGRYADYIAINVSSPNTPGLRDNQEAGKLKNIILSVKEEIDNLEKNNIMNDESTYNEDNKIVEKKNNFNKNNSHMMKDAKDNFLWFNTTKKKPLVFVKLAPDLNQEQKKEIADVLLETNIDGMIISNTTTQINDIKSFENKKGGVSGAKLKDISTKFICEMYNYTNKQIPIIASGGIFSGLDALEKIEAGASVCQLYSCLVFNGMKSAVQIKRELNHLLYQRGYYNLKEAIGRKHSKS

Structure (SMILES) | z-score [1] | z-score [2] | z-score [3] | composite z-score [4] | z-score [5] | z-score [6] | z-score [7] | z-score [8] | z-score [9] | composite z-score [10] | composite z-score [11] | composite z-score (XIP peptide (Xip251-270)) | z-score [12] | z-score [13] | z-score [14] | z-score [15]
C=CC[C@]1(C(=O)NCCN2CCOCC2)N=C(c2ccc(OCCCO)cc2)O[C@H]1c1ccccc1CN=[N+]=[N-] | 0.735 | -1.01 (inactive) | 0.33 (inactive) | 0.453 (inactive) | -1.17 (inactive) | 0.724 (inactive) | 1.31 (inactive) | 0.351 (inactive) | 0.485 | -0.209 | 0.882 (inactive) | 0.887 | -2.29 | -4.74 (inactive) | -0.005 (inactive) | 0.23 (inactive)
COc1ccc([Si](C)(C)[C@@H]2[C@@H](CC(=O)N3Cc4ccccc4C[C@H]3CO)O[C@]3(C(=O)N(C)c4ccccc43)[C@H]2C)cc1 | -1.35 | -2.33 (inactive) | -2.97 (inactive) | 0.0586 (inactive) | 1.81 (inactive) | 1.87 (inactive) | 1.21 (inactive) | 0.403 (inactive) | -4.65 | -0.0095 | 0.176 (inactive) | 0.773 | -2.74 | -6.03 (inactive) | -1.6 (inactive) | -0.901 (inactive)
COC(=O)[C@@]1(Cc2ccc(OC)cc2)[C@H]2c3cc(C(=O)N4CCCC4)n(Cc4cccc5ccccc45)c3C[C@H]2CN1C(=O)c1ccccc1 | -0.18 | 1.07 (inactive) | -0.619 (inactive) | 0.237 (inactive) | -0.362 (inactive) | 1.08 (inactive) | 0.24 (inactive) | 0.277 (inactive) | 0.0686 | 0.5 | 0.0014 (inactive) | 0.658 | -1.58 | -1.44 (inactive) | -0.491 (inactive) | -0.684 (inactive)
CCC[C@@H]1C[C@@]1(CCC)[C@@H](NC(=O)OCc1ccccc1)c1ccc(-c2ccccc2)cc1 | 2.43 | -2.75 (inactive) | 0.879 (inactive) | -0.251 (inactive) | 0.191 (inactive) | 0.259 (inactive) | 0.358 (inactive) | 0.492 (inactive) | 1.72 | -0.0669 | -0.384 (inactive) | -0.237 | -0.54 | -3.15 (inactive) | 0.977 (inactive) | 0.198 (inactive)
NCCCCCNC(=O)[C@@H]1C[C@@H]2C(=O)NCC(=O)N2[C@@H]1c1cccc(OCCO)c1 | -0.727 | -0.202 (inactive) | 0.584 (inactive) | -0.73 (inactive) | 1.29 (inactive) | 0.561 (inactive) | -0.0625 (inactive) | -0.485 (inactive) | 0.974 | 0.012 | 0.318 (inactive) | 0.782 | -1.28 | -1.43 (inactive) | 0.518 (inactive) | 0.503 (inactive)
COc1ccc(CN(C2=CC[C@@]3(C(N)=O)C(=O)C(Cl)=C(Cl)C(=O)[C@@]3(C#N)C2)S(=O)(=O)c2ccc(Br)cc2)cc1 | -0.275 | -1.2 (inactive) | -2.88 (inactive) | -4.12 (inactive) | 0.481 (inactive) | -0.96 (inactive) | 0.506 (inactive) | 0.575 (inactive) | -1.18 | 0.0937 | 0.68 (inactive) | 0.923 | 0.435 | -6.44 (inactive) | -0.207 (inactive) | -0.179 (inactive)
CN(C)CCCNC(=O)[C@@]1(c2ccc([N+](=O)[O-])cc2)CC(=O)N(CC23CC4CC(CC(C4)C2)C3)[C@@H]1c1ccc(CO)cc1I | -6.51 | -16.9 (active) | -9.05 (active) | -0.173 (inactive) | 0.277 (inactive) | -20.9 (active) | -1.46 (inactive) | -2.96 (inactive) | -6.63 | -0.0541 | 0.166 (inactive) | 0.86 | -2.16 | 8.34 (active) | -0.449 (inactive) | -0.766 (inactive)
[N-]=[N+]=Nc1ccccc1C[C@]1(C(N)=O)N=C(c2ccc(OCCCO)cc2)O[C@H]1c1ccccc1N=[N+]=[N-] | -0.0314 | -2.88 (inactive) | -1.55 (inactive) | -0.398 (inactive) | -0.193 (inactive) | -0.315 (inactive) | 0.892 (inactive) | -0.142 (inactive) | -1.64 | -0.248 | 0.635 (inactive) | 0.756 | -2.65 | -5.32 (inactive) | -0.433 (inactive) | -0.683 (inactive)
O=C1NC(=O)C2C1C=CC(C(O)c1ccco1)N2Nc1ccccn1 (stereo not drawn) | -1.32 | 0.461 (inactive) | -1.68 (inactive) | 0.257 (inactive) | 0.956 (inactive) | 0.254 (inactive) | -0.457 (inactive) | -0.21 (inactive) | -1.09 | -0.0342 | -0.409 (inactive) | -0.195 | 1.36 | -3.55 (inactive) | 0.0556 (inactive) | -0.0488 (inactive)
[N-]=[N+]=NCc1ccccc1[C@H]1OC(c2ccc(OCCCO)cc2)=N[C@@]1(CCS(=O)(=O)c1ccccc1)C(=O)N1CCCCC1 | -0.0145 | 0.285 (inactive) | -1.55 (inactive) | 0.716 (inactive) | 0.659 (inactive) | 1.77 (inactive) | -0.132 (inactive) | -0.846 (inactive) | -0.661 | 0.0593 | 0.447 (inactive) | 0.757 | -2.46 | -3.76 (inactive) | -0.0013 (inactive) | -0.0087 (inactive)
C[N+](C)(C)CCCCCCNC(=O)[C@H]1C[C@H]2C(=O)N[C@@H](Cc3ccccc3)C(=O)N2[C@H]1c1ccc(O)cc1 | -0.324 | 0.119 (inactive) | 0.13 (inactive) | -0.673 (inactive) | -0.546 (inactive) | -0.0281 (inactive) | 0.962 (inactive) | 1.3 (inactive) | 0.201 | -0.162 | 0.901 (inactive) | 0.5 | 0.0933 | -3.23 (inactive) | 0.141 (inactive) | 0.14 (inactive)
CN(C)c1ccc(C(O)C2C=CC3C(=O)N(c4ccccc4)C(=O)C3N2Nc2ccc([N+](=O)[O-])cc2)cc1 (stereo not drawn) | -0.529 | -0.491 (inactive) | -0.96 (inactive) | 0.835 (inactive) | 0.617 (inactive) | 0.706 (inactive) | -0.876 (inactive) | -0.914 (inactive) | -1.41 | -0.359 | -0.0383 (inactive) | 0.648 | -0.704 | -5.57 (inactive) | 0.55 (inactive) | -0.576 (inactive)
COCCOC(=O)N1C(=O)[C@@]2(c3cc(C#CC4(O)CCCCCC4)ccc31)[C@H](c1ccc(O)cc1)N1[C@H](c3ccccc3)[C@H](c3ccccc3)OC(=O)[C@H]1[C@@H]2C(=O)NC[C@H](O)c1ccccc1 | 0.267 | 0.31 (inactive) | -1.45 (inactive) | 0.658 (inactive) | 1.29 (inactive) | 0.657 (inactive) | 0.157 (inactive) | -0.105 (inactive) | -1.62 | 0.367 | 1.71 (inactive) | 0.681 | -0.0194 | -2.78 (inactive) | -0.145 (inactive) | -0.154 (inactive)

From PubChem BioAssay
